# Laboratory results taken from paper PMC5540273 (PLoS ONE, 2017).
# Key:
# Settings in all cases: concentration: 1 μM, replicates: in singlicate; n = 1
# PDGFRB = test system: PDGFRB
# PDPK1 = test system: PDPK1
# PFTAIRE2 = test system: PFTAIRE2
# PFTK1 = test system: T1, PFTK1
# T1 construct: gene CDK14
# PHKG1 = test system: PHKG1
# PHKG2 = test system: PHKG2
# PIK3C2B = test system: PIK3C2B
# PIK3C2G = test system: PIK3C2G
# PIK3CA = test system: PIK3CA
# PIK3CB = test system: PIK3CB
# 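Also: KINOMEscan kinase panel screen.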
SMILES,%Inh (PDGFRB) [%],%Inh (PDPK1) [%],%Inh (PFTAIRE2) [%],%Inh (PFTK1) [%],%Inh (PHKG1) [%],%Inh (PHKG2) [%],%Inh (PIK3C2B) [%],%Inh (PIK3C2G) [%],%Inh (PIK3CA) [%],%Inh (PIK3CB) [%]
CN1c2ccc(-c3ccc(C(=O)NCCO)cc3)cc2-c2[nH]ncc2S1(=O)=O,11,17,0,0,0,41,0,8,0,0
CCc1nc(-c2cccc(N(C)S(=O)(=O)c3ccccc3)c2)c(-c2ccnc(Nc3ccc(N4CCN(C(C)=O)CC4)nc3)n2)s1 [GSK1645895],32,0,25,20,0,0,0,0,0,0
O=C(Nc1n[nH]c2nc(-c3ccco3)c(Br)cc12)c1ccc(CN2CCCC2)cc1.O=C(O)[C@H](O)[C@@H](O)C(=O)O [SB-742352],99.7,0,5,0,0,0,0,0,0,0
Clc1cccc(-c2nc(Nc3ccncc3)c3ccccc3n2)c1 [GW873004],12,4,0,0,0,0,0,0,0,0
Cl.O=S(=O)(c1cccc(F)c1)c1ccc(Nc2ncnc3cc(Br)sc23)cc1Cl [GSK306886],46,0,24,21,0,0,28,0,0,0
Nc1nc(-c2ccc3c(N)n[nH]c3c2)cc(N2CCC[C@@H](C(=O)Nc3ccccc3)C2)n1.O=C(O)C(F)(F)F.O=C(O)C(F)(F)F [GSK2288359],31,,18,16,0,2,1,42,4,0
O=C(Nc1ccccc1)Nc1ccc(Oc2ccc3nccn3n2)cc1,99,0,0,0,0,5,0,0,0,0
Clc1ccc(-c2cc(-c3c[nH]nc3-c3ccccn3)ccn2)cc1 [GW681251],62,0,1,0,0,0,0,0,0,0
CSc1nn2c(=O)cc(N3CCOCC3)nc2n1Cc1cccc(Cl)c1Cl [GSK2347225],24,0,45,20,0,0,80,33,15,100
FC(F)(F)c1cc(Nc2nccc(-c3c(-c4ccc(Cl)cc4)nn4ncccc34)n2)ccc1Cl [GW829351],3,0,0,0,0,0,0,0,0,0
Cc1ccc(NC(=O)c2cccc(C#N)c2)cc1-c1ccc(C(=O)Nc2ccncc2)cc1 [GSK1398463],100,17,13,27,2,0,5,4,6,0
CCC(CC)(CC)n1cnc2c(N)ncnc21 [SKF-97620],0,0,0,0,0,0,0,9,6,27
COc1ccc(NC(=O)Nc2ccc(C)c(-c3ccc(C(=O)Nc4ccncc4)cc3)c2)cc1 [GSK1398475],100,0,20,24,0,0,0,0,0,0
CS(=O)(=O)CCNCc1ccc(-c2ccc3ncnc(Nc4ccc(OCc5ccccc5)c(Cl)c4)c3c2)o1.Cl [GW574783],14,17,0,0,13,0,38,0,0,0
COc1ccc(-c2oc3ncnc(N)c3c2-c2ccc(OC)cc2)cc1 [SB-589132],41,0,17,0,0,0,0,10,0,0
Cc1cc(N2CCC(NS(=O)(=O)c3ccc(F)cc3)CC2)nc(Nc2cccc(C#N)c2)n1.O=C(O)C(F)(F)F [GSK1653537],0,15,10,9,17,0,0,6,0,2
Nc1nc(-c2ccccn2)c(-c2ccnc3ccccc23)s1 [GW548057],23,0,9,29,0,6,0,0,7,14
